Laboratory results taken from the supplement of paper PMC10849652.
Of roughly 8,800 targets only a part is listed; those with a hit were picked by preference. About 0.5% of all pairs of compound and target were hits.

How the values were obtained:
Assay in all cases: log2 fold change, soluble protein after heating vs DMSO (PISA); higher = thermal stabilisation; K562 lysate, 10 uM; active = over 0.2 and 3.5 SD of the protein, either way, in both replicates (recomputed)
lapatinib = compound: CS(=O)(=O)CCNCc1ccc(-c2ccc3ncnc(Nc4ccc(OCc5cccc(F)c5)c(Cl)c4)c3c2)o1 [lapatinib]
Outline: (§1)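 Soluble protein was defined as the supernatant remaining after 21,000xg for 90 min, following pooling of heated aliquots and adjustment to 0.5% NP-40 at 4°C. Before that, crude K562 extract at 1 mg/mL protein in PBS pH 7.4 with 1 mM MgCl2 was treated with 10 μM compound for 30 min and heated for 3 min across 48°C-58°C. Quantification used TMTpro 16plex LC-MS/MS with channel sums equalised, and values are log-two fold changes in thermal stability relative to solvent controls from duplicates.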

pictilisib = compound: CS(=O)(=O)N1CCN(Cc2cc3nc(-c4cccc5[nH]ncc45)nc(N4CCOCC4)c3s2)CC1 [pictilisib]
Outline: as §1

crizotinib = compound: C[C@@H](Oc1cc(-c2cnn(C3CCNCC3)c2)cnc1N)c1c(Cl)ccc(F)c1Cl [crizotinib]
Outline: as §1

[1] = compound: C[C@H](C1=CC=C(C=C1)C(=O)NC2=C3C=CNC3=NC=C2)N
Outline: as §1

duvelisib = compound: C[C@H](Nc1ncnc2nc[nH]c12)c1cc2cccc(Cl)c2c(=O)n1-c1ccccc1 [duvelisib]
Outline: as §1

gandotinib = compound: Cc1cc(Nc2cc(CN3CCOCC3)c3nc(C)c(Cc4ccc(Cl)cc4F)n3n2)n[nH]1 [gandotinib]
Outline: as §1

tozasertib = compound: Cc1cc(Nc2cc(N3CCN(C)CC3)nc(Sc3ccc(NC(=O)C4CC4)cc3)n2)n[nH]1 [tozasertib]
Outline: as §1

doramapimod = compound: Cc1ccc(-n2nc(C(C)(C)C)cc2NC(=O)Nc2ccc(OCCN3CCOCC3)c3ccccc23)cc1 [doramapimod]
Outline: as §1

bafetinib = compound: Cc1ccc(NC(=O)c2ccc(CN3CC[C@H](N(C)C)C3)c(C(F)(F)F)c2)cc1Nc1nccc(-c2cncnc2)n1 [bafetinib]
Outline: as §1

[2] = compound: Cc1cccc(CC(=O)N2CCc3c2ccc(-c2cn(C)c4ncnc(N)c24)c3F)n1
Outline: as §1

Measured: log2 fold change

TSFM (UniProt P43897)
Sequence of UniProt P43897 (P43897 whole entry, looked up): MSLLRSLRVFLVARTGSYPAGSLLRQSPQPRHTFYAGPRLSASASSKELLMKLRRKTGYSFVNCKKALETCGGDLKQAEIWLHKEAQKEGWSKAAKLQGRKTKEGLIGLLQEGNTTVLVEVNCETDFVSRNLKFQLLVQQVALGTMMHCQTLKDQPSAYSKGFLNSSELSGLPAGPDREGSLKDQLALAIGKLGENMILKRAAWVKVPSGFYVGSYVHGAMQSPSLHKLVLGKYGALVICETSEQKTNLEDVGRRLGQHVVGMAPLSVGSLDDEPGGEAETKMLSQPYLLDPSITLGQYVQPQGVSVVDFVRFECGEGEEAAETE
inactive: lapatinib 0.003 | pictilisib -0.007 | crizotinib -0.056 | [1] 0.012 | duvelisib 0.025 | gandotinib -0.122 | tozasertib 0.047 | doramapimod 0.06 | bafetinib -0.026 | [2] -0.034

TUBB3 (UniProt Q13509)
Sequence of UniProt Q13509 (Q13509 whole entry, looked up): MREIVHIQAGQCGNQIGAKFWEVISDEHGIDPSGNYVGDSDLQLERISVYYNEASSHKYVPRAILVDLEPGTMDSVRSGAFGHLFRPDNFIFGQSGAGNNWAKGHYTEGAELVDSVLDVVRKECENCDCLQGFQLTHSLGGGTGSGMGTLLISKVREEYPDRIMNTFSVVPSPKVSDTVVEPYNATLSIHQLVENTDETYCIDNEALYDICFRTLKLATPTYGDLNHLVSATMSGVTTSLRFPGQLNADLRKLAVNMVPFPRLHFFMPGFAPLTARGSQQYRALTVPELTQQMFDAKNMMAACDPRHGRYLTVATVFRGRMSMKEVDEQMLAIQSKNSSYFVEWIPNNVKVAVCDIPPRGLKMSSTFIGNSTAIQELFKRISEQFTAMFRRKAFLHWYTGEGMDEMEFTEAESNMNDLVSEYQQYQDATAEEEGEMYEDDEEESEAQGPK
inactive: lapatinib 0.015 | pictilisib 0.032 | crizotinib -0.027 | [1] 0.018 | duvelisib 0.026 | gandotinib 0.02 | tozasertib 0.001 | doramapimod -0.005 | bafetinib 0.021 | [2] 0.001

TRMT12 (UniProt Q53H54)
Sequence of UniProt Q53H54 (Q53H54 whole entry, looked up): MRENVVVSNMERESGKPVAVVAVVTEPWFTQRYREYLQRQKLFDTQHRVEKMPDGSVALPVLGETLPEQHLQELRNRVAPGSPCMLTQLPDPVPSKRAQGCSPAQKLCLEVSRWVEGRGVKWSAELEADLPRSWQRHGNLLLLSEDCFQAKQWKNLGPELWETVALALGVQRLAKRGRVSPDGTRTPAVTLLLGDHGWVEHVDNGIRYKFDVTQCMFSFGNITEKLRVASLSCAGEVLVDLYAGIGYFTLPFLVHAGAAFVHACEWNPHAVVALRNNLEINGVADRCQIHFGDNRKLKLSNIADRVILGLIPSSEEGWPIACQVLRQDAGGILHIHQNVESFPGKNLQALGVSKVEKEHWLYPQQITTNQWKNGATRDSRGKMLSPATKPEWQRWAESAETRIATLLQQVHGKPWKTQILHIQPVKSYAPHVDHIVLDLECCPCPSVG
inactive: lapatinib 0.064 | pictilisib -0.02 | crizotinib -0.03 | [1] -0.289 | duvelisib 0.055 | gandotinib -0.054 | tozasertib -0.021 | doramapimod 0.059 | bafetinib -0.021 | [2] 0.14

TLE3 isoform 4 (UniProt Q04726)
Sequence of UniProt Q04726 (Q04726 whole entry, looked up): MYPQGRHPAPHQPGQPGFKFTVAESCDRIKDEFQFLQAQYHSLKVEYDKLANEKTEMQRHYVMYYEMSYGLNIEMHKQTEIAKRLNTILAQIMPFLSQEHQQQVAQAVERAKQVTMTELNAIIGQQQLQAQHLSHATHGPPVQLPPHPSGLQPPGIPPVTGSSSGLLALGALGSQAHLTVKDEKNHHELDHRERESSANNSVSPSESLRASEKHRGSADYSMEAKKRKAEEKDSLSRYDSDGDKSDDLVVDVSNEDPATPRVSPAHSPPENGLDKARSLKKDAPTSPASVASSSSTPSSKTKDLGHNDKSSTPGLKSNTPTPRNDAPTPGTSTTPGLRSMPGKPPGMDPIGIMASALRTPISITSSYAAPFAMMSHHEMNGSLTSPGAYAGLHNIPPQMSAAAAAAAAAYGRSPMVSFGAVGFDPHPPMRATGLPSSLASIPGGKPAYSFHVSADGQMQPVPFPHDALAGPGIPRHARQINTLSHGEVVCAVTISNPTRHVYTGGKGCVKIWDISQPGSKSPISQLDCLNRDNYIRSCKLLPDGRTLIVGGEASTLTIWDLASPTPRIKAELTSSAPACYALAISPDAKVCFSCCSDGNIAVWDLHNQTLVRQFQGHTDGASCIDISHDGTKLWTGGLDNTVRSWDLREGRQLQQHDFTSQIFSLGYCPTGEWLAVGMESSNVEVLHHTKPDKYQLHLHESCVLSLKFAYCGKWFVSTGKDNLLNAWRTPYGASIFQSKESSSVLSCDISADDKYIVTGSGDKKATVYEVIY
inactive: lapatinib -0.01 | pictilisib 0.008 | crizotinib 0.003 | [1] 0.004 | duvelisib -0.015 | gandotinib 0 | tozasertib -0.029 | doramapimod -0.016 | bafetinib 0.1 | [2] -0.048

TNPO3 (UniProt Q9Y5L0)
Sequence of UniProt Q9Y5L0 (Q9Y5L0 whole entry, looked up): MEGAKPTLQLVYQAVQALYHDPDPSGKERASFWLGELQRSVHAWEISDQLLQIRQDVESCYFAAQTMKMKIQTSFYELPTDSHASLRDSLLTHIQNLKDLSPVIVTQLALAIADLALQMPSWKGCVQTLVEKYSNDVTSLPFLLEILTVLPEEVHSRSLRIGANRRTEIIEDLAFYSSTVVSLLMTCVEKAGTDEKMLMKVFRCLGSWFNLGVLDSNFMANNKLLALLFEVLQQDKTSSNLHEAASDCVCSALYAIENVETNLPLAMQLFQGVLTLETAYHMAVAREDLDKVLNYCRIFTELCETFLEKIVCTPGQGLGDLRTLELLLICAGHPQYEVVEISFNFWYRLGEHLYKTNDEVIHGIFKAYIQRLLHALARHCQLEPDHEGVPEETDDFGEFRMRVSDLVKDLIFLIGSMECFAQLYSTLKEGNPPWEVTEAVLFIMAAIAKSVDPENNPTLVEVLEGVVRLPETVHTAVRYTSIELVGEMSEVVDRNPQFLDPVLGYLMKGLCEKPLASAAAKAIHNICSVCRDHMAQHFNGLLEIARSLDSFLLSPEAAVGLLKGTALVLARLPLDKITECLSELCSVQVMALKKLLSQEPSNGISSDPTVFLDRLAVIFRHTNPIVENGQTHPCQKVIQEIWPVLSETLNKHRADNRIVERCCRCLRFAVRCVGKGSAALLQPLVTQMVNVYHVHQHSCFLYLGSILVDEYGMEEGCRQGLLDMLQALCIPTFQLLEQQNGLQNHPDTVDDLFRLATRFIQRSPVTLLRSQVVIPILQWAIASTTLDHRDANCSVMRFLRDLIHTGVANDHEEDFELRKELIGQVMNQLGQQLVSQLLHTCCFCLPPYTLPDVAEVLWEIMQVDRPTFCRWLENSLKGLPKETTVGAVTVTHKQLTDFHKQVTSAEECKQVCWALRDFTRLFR
inactive: lapatinib -0.024 | pictilisib -0.001 | crizotinib 0.01 | [1] -0.015 | duvelisib 0.025 | gandotinib -0.006 | tozasertib -0.036 | doramapimod -0.024 | bafetinib -0.028 | [2] 0.026

TBC1D23 (UniProt Q9NUY8)
inactive: lapatinib -0.007 | pictilisib -0.016 | crizotinib -0.031 | [1] -0.033 | duvelisib -0.012 | gandotinib 0.03 | tozasertib 0.034 | doramapimod 0.017 | bafetinib -0.027 | [2] 0.048

TUBA1B (UniProt P68363)
inactive: lapatinib 0.004 | pictilisib 0.001 | crizotinib -0.039 | [1] -0.015 | duvelisib -0.011 | gandotinib 0.022 | tozasertib -0.011 | doramapimod 0.023 | bafetinib -0.025 | [2] 0.002

TMOD1 (UniProt P28289)
inactive: lapatinib 0 | pictilisib -0.032 | crizotinib -0.011 | [1] 0.039 | duvelisib -0.008 | gandotinib -0.059 | tozasertib 0.026 | doramapimod 0.019 | bafetinib -0.004 | [2] -0.029

TTC38 (UniProt Q5R3I4)
inactive: lapatinib -0.034 | pictilisib -0.029 | crizotinib 0.031 | [1] 0.213 | duvelisib -0.022 | gandotinib -0.116 | tozasertib -0.011 | bafetinib 0.065 | [2] -0.186
active: doramapimod 0.301

UBA1 (UniProt P22314)
Sequence of UniProt P22314 (P22314 whole entry, looked up): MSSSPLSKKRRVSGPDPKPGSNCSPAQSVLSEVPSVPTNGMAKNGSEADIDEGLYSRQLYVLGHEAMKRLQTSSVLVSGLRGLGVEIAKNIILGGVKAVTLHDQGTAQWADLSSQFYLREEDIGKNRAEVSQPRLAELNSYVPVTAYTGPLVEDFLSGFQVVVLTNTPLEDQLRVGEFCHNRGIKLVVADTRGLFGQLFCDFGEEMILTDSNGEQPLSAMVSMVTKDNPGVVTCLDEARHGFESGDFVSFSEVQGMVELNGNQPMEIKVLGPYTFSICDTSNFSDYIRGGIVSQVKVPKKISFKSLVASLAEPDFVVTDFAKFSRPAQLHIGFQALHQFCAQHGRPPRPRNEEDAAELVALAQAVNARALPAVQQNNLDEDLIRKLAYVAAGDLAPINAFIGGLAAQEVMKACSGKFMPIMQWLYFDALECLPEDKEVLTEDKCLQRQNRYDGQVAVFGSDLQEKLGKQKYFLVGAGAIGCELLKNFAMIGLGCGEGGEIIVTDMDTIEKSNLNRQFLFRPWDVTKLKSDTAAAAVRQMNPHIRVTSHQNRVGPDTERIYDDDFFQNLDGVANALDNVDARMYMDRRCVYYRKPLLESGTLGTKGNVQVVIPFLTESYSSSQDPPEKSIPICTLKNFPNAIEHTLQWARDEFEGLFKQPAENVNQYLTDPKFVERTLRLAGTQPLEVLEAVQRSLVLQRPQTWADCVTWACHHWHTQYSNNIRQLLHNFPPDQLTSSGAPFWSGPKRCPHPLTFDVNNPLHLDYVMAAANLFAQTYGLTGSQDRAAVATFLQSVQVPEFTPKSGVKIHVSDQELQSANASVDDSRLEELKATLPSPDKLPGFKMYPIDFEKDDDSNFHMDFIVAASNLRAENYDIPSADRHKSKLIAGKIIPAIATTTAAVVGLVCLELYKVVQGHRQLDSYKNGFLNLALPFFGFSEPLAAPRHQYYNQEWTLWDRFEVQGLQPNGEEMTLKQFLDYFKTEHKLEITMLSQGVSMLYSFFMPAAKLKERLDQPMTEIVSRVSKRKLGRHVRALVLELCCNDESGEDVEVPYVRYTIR
inactive: lapatinib -0.005 | pictilisib -0.003 | crizotinib -0.037 | [1] -0.012 | duvelisib 0.011 | gandotinib -0.017 | tozasertib -0.005 | doramapimod 0.009 | bafetinib -0.017 | [2] 0.023

TBK1 (UniProt Q9UHD2)
Sequence of UniProt Q9UHD2 (Q9UHD2 whole entry, looked up): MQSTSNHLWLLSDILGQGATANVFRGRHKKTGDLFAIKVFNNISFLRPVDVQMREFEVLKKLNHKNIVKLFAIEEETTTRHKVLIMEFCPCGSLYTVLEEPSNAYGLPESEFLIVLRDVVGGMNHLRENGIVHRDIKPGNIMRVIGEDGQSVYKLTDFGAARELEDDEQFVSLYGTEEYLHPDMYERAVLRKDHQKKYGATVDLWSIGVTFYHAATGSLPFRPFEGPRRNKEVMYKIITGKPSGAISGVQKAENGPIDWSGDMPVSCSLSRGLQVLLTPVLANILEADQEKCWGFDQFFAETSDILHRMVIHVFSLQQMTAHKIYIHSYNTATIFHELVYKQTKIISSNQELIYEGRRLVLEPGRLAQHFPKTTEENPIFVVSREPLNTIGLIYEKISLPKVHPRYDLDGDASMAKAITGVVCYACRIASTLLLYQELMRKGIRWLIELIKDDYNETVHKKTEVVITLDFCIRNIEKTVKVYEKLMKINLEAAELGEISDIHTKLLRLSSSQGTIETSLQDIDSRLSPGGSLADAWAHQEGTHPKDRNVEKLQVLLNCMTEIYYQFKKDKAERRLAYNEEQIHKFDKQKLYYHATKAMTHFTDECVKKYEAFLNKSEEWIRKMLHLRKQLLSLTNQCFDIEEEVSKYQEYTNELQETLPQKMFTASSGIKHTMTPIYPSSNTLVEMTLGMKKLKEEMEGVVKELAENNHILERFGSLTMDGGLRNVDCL
inactive: lapatinib 0.042 | pictilisib 0.054 | [1] -0.059 | duvelisib -0.046 | gandotinib 0.342 | tozasertib 0.314 | doramapimod -0.024 | bafetinib 0.007 | [2] -0.044
active: crizotinib 0.469

TPM3 (UniProt P06753)
Sequence of UniProt P06753 (P06753 whole entry, looked up): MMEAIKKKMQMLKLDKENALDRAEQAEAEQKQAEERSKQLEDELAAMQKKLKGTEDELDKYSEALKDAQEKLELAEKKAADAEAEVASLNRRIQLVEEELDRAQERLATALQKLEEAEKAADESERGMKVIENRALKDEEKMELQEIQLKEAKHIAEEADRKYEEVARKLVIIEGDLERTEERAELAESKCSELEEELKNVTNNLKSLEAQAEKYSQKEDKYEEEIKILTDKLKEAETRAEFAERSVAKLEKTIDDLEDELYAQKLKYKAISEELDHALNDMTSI
inactive: lapatinib 0.014 | pictilisib 0.005 | crizotinib 0.022 | [1] 0.123 | duvelisib 0.009 | gandotinib -0.039 | tozasertib -0.003 | doramapimod -0.022 | bafetinib 0.052 | [2] -0.088

TRAPPC12 (UniProt Q8WVT3)
inactive: lapatinib 0.02 | pictilisib -0.017 | crizotinib -0.033 | [1] -0.017 | duvelisib 0.012 | gandotinib -0.042 | tozasertib -0.029 | doramapimod -0.036 | bafetinib -0.039 | [2] 0.048

TUBA1C (UniProt Q9BQE3)
inactive: lapatinib 0.004 | pictilisib -0.057 | crizotinib -0.045 | [1] -0.013 | duvelisib -0.019 | gandotinib 0.062 | tozasertib -0.008 | doramapimod -0.026 | bafetinib 0.005 | [2] 0.021

UBE3C (UniProt Q15386)
inactive: lapatinib -0.004 | pictilisib -0.029 | crizotinib -0.055 | [1] -0.039 | duvelisib 0.007 | gandotinib -0.075 | tozasertib 0 | doramapimod 0.038 | bafetinib -0.036 | [2] 0.021
